This note sets out measurements from PubChem BioAssay (NCI).

Structures are written as SMILES. The panel holds about 83,000 compounds, 20% with a hit somewhere; the sample as a whole holds those more often.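 Results are percent growth after 48 hours of single-concentration exposure. 100 means growth as in untreated cells, lower positive values show inhibition; negative values down to -100 show cell death.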 The source made the active and inactive calls. How the source made its calls: active means growth percent below 10; inactive means the rest.

This assay relates to HL-60(TB) leukemia. The assay is described as follows: NCI-60 one-dose screen, 48 h (100 = growth as untreated, 0 = no growth, -100 = all killed). The note with it: 10 µM unless noted.
In the case of `CCN(CC)CCNC(=O)C(F)(F)C(F)(F)C(F)(F)F`, the growth is 108% (inactive).

Consider `CN1CCN(c2ccc(/C=C/C(=O)c3ccc(O)cc3)cc2)CC1`, for which the growth is 115% (inactive).

As to `Cc1ccc(Nc2cc(N)nc(N)n2)cc1`, the growth was 99.6% (inactive).
